According to PubChem BioAssay (NCATS):
Several values for one entry are separate records, joined by “and”; a condition that tells them apart may be missing. Equal values may be shown once. Inconclusive results are not listed. A call without a number means that no potency is given here. Activity calls are given as the source filed them. Unless noted, calls come from the whole dose curve; as a rule, active = well fitted curve in the direction sought with a large enough effect; inconclusive = small, poorly fitted or top-dose-only effect, or another doubt; inactive = no such curve, though single readings can be large; an effect the other way counts as inactive or inconclusive.

How the values were obtained:
[1] = Cell Viability - Jurkat (AID 426;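 active = dose-dependent loss of cell ATP signal giving a full or clear fitted curve, ranked by lower potency value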; note: potency is the fitted concentration of half-maximal effect); details: qHTS
Method in brief: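 Cytotoxicity taken as drop in cellular ATP (CellTiter-Glo luminescence, 20 min room temperature) after 40 hr, 37C treatment of 5000 Jurkat Clone E6-1 cells per well; concentration-response fitted with Hill equation for AC50.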

[2] = Cell Viability - Hek293 (AID 427;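 active = compounds whose dose-response curve shows a full or clear partial loss of cell viability, called from curve shape rather than a numeric limit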;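 note: potency is the fitted concentration of half-maximal effect; cells exposed to compound for 40 hours at 37 °C before reading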); details: qHTS
Method in brief: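 Luminescent ATP content (CellTiter-Glo, 20 min at room temperature) was measured after a 40 hr, 37 °C compound exposure of HEK293 cells. AC50 values came from Hill-equation fits of qHTS concentration-response data normalized to DMSO and 100 uM tamoxifen.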

[3] = Cell Viability - HepG2 (AID 433; calls by dose curve;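 note: potency is the fitted concentration of half-maximal effect; potency for ATP loss meaning cytotoxicity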); details: qHTS
Method in brief: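 HepG2 cells, 1500 per well, treated 40 hr at 37 °C in complete medium; viability from intracellular ATP by CellTiter-Glo luminescence. Normalized to DMSO and 100 uM tamoxifen; AC50 from Hill fit of qHTS concentration-response.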

[4] = Cell Viability - SK-N-SH (AID 435; calls by dose curve;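 note: potency is the fitted concentration of half-maximal effect; compound exposure lasted 40 h at 37 °C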); details: SK-N-SH neuroblastoma cell viability qHTS
Method in brief: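 SK-N-SH neuroblastoma cells (1500/well) treated 40 h at 37 °C in complete medium; viability read as cellular ATP by CellTiter-Glo luminescence. Normalized to DMSO and 100 uM tamoxifen; AC50 from Hill fits of qHTS concentration-response.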

[5] = Cell Viability - SH-SY5Y (AID 544); details: SH-SY5Y neuroblastoma cell viability; viability change, negative = cytotoxic: at 92.2 µM (top of the series); note: nearly all actives have a fitted effect of over 55% in size
Method in brief: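 Cytotoxicity measured via ATP-dependent luciferase luminescence (CellTiter-Glo) following 40 h, 37 °C exposure of 1500 SH-SY5Y cells per well. Concentration-response data were fitted with the standard Hill equation to give AC50.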

[6] = Cell Viability - Renal Proximal Tubule (AID 545); details: renal proximal tubule cells viability, primary cells of rat origin; activity change, negative = cytotoxicity: at 91.7 µM (top of the series); note: nearly all actives have a fitted effect of over 40% in size
Method in brief: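 Rat renal proximal tubule primary cells, 1000/well, exposed to compounds for 40 hr at 37 °C in complete medium; cellular ATP read by CellTiter-Glo luminescence. AC50 from concentration-response fitted with standard Hill equation.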

[7] = Cell Viability - LYMP2-001 (AID 921); details: LYMP2-001 lymphoblastoid cell viability; series mostly up to 92.2 µM; note: nearly all actives have a fitted effect of over 70% in size
Method in brief: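 Human lymphoblastoid LYMP2-001 cells, 2500 per well, in complete medium, treated 24 h at 37 C. Viability from cellular ATP by CellTiter-Glo luminescence; AC50 from Hill-equation fits of qHTS concentration-response.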

[8] = MultiTox-Fluor Cytotoxicity Assay - LYMP1-002 - Dead Cells (AID 960); details: LYMP1-002 lymphoblastoid cells, dead-cell protease fluorescence; series mostly up to 46.1 µM; note: nearly all actives have a fitted effect of over 60% in size
Method in brief: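 Dead-cell fluorescence (Ex/Em 485/520) after 16 h compound exposure at 37 C of LYMP1-002 lymphoblastoid cells in complete medium; AC50 by Hill equation, with data scaled between DMSO and 15 uM tetraoctylammonium bromide.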

[9] = Cell Viability - LYMP2-005 (AID 967); details: LYMP2-005 lymphoblastoid cell viability; series mostly up to 92.2 µM
Method in brief: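 Human lymphoblastoid LYMP2-005 cells, 2,500 per well in complete medium, rested 5 h at 37C then compound-treated 24 h at 37C. Intracellular ATP read by CellTiter-Glo luminescence after 30 min at room temperature; AC50 from Hill-equation fits of concentration-response data.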

[10] = Cell Viability - LYMP2-015 (AID 971); details: LYMP2-015 lymphoblastoid cell viability; series mostly up to 92.2 µM; note: nearly all actives have a fitted effect of over 55% in size
Method in brief: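 Cytotoxicity readout: decrease in intracellular ATP (CellTiter-Glo luminescence) in 2500 LYMP2-015 lymphoblastoid cells/well after 24 h compound exposure at 37 C. Concentration-response data fitted with the standard Hill equation to give AC50.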

[11] = Cell Viability - LYMP2-010 (AID 981); details: LYMP2-010 lymphoblastoid cell viability, qHTS; series mostly up to 92.2 µM;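 note: cells exposed to compound for 24 hours at 37 °C; nearly all actives have a fitted effect of over 55% in size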
Method in brief: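 CellTiter-Glo ATP luminescence measured cytotoxicity after 24 h compound exposure at 37 C. LYMP2-010 cells were seeded at 2500/well, with tetraoctylammonium bromide as control; concentration-response curves gave AC50 values by the Hill equation.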

[12] = Cell Viability - LYMP2-024 (AID 988); details: LYMP2-024 lymphoblastoid cell viability; series mostly up to 92.2 µM; note: nearly all actives have a fitted effect of over 60% in size
Method in brief: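 Cytotoxicity was taken as a decrease in ATP (CellTiter-Glo luminescence) after 24 hr compound exposure at 37 C of LYMP2-024 lymphoblastoid cells, 2500 cells/well. Concentration-response data were fitted to the Hill equation to give AC50.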

[13] = target: Thyroid hormone receptor beta (Homo sapiens) (UniProt P10828); test: qHTS assay for small molecule agonists of thyroid hormone receptor beta signaling (AID 588545; calls by dose curve); details: TR-UAS-bla GripTite HEK 293, beta-lactamase ratio, agonist mode, 18 h; series mostly up to 76.7 µM
Chain of Thyroid hormone receptor beta (Homo sapiens) (P10828 whole entry, looked up): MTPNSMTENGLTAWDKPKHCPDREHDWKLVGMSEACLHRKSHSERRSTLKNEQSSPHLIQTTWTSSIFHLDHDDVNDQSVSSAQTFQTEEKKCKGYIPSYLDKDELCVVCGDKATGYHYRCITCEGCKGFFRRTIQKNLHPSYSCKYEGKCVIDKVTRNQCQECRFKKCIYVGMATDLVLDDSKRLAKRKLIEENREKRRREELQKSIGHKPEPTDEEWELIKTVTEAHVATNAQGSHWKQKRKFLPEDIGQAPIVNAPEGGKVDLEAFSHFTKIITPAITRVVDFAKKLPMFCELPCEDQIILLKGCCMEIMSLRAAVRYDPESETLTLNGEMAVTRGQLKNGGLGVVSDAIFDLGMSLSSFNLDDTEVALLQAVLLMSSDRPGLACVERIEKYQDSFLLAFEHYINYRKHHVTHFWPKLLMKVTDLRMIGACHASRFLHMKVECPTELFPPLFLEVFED
Method in brief: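 Stimulation of a TR-driven beta-lactamase reporter was quantified in GripTite HEK 293 cells. Compound series ran for 18 hrs; curves were normalized to T3 and DMSO controls and fitted to yield EC50.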

[14] = qHTS assay for small molecule antagonists of retinoid X receptor alpha signaling (AID 588546; active = well fitted inhibition curve with a large enough effect in the signal ratio, with a control signal flat, not every such curve was filed as active; the % refers to the signal ratio;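 note: cells stimulated with 9-cis-retinoic acid as agonist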); details: HEK293T RXRa-UAS-bla, beta-lactamase ratio, antagonist mode; measured here: W530 green channel, cytotoxicity proxy
Method in brief: (§1)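 Beta-lactamase reporter inhibition, read as CCF4 fluorescence ratio (ex 405, em 460/530 nm) after 2 h at RT. HEK293T UAS-bla cells, 2500/well, were stimulated with 9-cis-RA at 500 or 100 nM final alongside test compound for 18 h at 37 C.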

[15] = target: Retinoic acid receptor RXR-alpha (Homo sapiens) (UniProt P19793); test: as above; details: HEK293T RXRa-UAS-bla, beta-lactamase ratio, antagonist mode
Chain of Retinoic acid receptor RXR-alpha (Homo sapiens) (P19793 whole entry, looked up): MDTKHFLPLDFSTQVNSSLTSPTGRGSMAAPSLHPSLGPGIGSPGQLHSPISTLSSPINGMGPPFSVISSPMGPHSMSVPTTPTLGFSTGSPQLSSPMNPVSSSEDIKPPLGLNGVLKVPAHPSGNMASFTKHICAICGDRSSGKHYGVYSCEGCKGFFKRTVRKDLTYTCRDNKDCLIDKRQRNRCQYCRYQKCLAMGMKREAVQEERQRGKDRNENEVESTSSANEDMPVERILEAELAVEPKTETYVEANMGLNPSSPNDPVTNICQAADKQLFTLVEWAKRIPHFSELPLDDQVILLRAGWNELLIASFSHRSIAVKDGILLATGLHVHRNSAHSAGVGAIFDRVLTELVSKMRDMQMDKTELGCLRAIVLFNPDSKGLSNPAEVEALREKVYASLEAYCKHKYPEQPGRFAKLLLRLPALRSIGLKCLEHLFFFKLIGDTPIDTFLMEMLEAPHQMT
Method in brief: as §1

[16] = target: Thyroid hormone receptor beta (Homo sapiens) (UniProt P10828); test: qHTS assay for small molecule antagonists of thyroid hormone receptor beta signaling (AID 588547; active = well fitted inhibition curve with a large enough effect in the signal ratio, with a control signal flat, not every such curve was filed as active; the % refers to the signal ratio;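 note: cells stimulated with 0.4 nM T3 agonist during compound exposure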); details: TR-UAS-bla HEK293, beta-lactamase ratio, antagonist mode, 18 h
Method in brief: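 Inhibition of T3-driven (0.4nM final) beta-lactamase reporter activity was measured over 0.59 nM to 92 uM compound after 18 h at 37 C. The cells were GripTite HEK293 TR-UAS-bla in charcoal/dextran-stripped serum, with CCF4 ratio read-out and IC50 from Hill fits.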

[17] = target: Voltage-gated inwardly rectifying potassium channel KCNH2 (Homo sapiens) (UniProt Q12809); test: qHTS Assay for Small Molecule Inhibitors of the Human hERG Channel Activity (AID 588834); details: U2OS BacMam hERG, FluxOR thallium flux fluorescence; series mostly up to 92.2 µM;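 note: top concentration of the series differs between compounds; lower thallium flux fluorescence means stronger hERG block; nearly all actives have a fitted effect of over 50% in size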
Chain of Voltage-gated inwardly rectifying potassium channel KCNH2 (Homo sapiens) (Q12809 whole entry, looked up): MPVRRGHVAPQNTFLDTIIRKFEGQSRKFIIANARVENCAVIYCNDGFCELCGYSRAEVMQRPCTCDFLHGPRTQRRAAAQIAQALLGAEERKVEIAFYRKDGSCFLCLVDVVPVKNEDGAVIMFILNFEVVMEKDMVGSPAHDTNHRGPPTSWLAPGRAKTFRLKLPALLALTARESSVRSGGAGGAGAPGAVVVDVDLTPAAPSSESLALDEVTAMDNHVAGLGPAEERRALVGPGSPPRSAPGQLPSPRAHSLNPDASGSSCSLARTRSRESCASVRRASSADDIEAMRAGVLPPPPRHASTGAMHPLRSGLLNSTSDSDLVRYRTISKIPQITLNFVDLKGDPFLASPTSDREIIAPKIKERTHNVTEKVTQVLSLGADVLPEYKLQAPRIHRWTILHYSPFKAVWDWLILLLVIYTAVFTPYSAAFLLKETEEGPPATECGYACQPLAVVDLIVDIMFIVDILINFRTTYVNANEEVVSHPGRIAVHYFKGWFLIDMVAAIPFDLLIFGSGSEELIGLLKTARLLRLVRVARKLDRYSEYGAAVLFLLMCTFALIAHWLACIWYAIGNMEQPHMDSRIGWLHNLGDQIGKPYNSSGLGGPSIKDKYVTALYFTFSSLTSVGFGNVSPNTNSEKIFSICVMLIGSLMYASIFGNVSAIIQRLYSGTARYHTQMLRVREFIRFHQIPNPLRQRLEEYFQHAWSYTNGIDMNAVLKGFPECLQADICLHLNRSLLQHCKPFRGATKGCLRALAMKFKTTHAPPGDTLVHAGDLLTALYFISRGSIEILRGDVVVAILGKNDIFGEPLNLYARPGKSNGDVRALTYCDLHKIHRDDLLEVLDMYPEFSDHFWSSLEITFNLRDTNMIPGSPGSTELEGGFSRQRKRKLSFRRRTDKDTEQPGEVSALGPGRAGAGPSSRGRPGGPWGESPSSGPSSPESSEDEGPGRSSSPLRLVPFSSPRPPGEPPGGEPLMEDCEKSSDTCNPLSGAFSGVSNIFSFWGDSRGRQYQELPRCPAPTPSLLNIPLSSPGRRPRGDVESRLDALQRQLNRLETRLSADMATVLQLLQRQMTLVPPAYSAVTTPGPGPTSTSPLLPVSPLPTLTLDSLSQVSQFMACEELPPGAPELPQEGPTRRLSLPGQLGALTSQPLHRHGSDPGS
Method in brief: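 Thallium serves as surrogate for K+ influx through BacMam-delivered hERG in U2OS cells. Compounds are added for about 10 minutes after dye loading; stimulation buffer then starts flux, monitored kinetically on FDSS.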

[18] = qHTS assay for small molecule disruptors of the mitochondrial membrane potential - 5 hr assay (AID 651755; calls by dose curve; note: nearly all actives have a fitted effect of over 40% in size; note: potency is the fitted concentration of half-maximal effect); details: JC-1-type ratio dye; series mostly up to 92.2 µM
Method in brief: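 Membrane-potential dye readout: red aggregate (540 ex/590 em) versus green monomer (490 ex/535 em) fluorescence after 30 min dye loading, following 5 hr compound exposure at 37C of overnight-plated HepG2 cells.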

[19] = qHTS assay for small molecule antagonists of the retinoid-related orphan receptor gamma (ROR-gamma) signaling pathway - cell viability counter screen (AID 720652; active = well fitted curve in the direction sought with a large enough effect in the repeat runs; an effect the other way counts as inactive or inconclusive;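 note: CHO reporter cells with doxycycline-induced ROR-gamma expression; compound exposure lasted 16 hr before ATP read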); details: RORgamma reporter cell line viability counter screen; series mostly up to 92.2 µM
Method in brief: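 Cytotoxicity counter screen: intracellular ATP (CellTiter-Glo luminescence) measured in the doxycycline-induced CHO RORE-luciferase reporter line after 16 hr compound exposure at 37 C, 5% CO2.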

[20] = target: Nuclear receptor subfamily 1 group I member 2 (Rattus norvegicus) (UniProt Q9R1A7); test: qHTS assay for small molecule activators of the rat pregnane X receptor (rPXR) signaling pathway (AID 651751; call rule not given here); details: rPXR reporter cells, luciferase (One-Glo), 24 h
Chain of Nuclear receptor subfamily 1 group I member 2 (Rattus norvegicus) (Q9R1A7 whole entry, looked up): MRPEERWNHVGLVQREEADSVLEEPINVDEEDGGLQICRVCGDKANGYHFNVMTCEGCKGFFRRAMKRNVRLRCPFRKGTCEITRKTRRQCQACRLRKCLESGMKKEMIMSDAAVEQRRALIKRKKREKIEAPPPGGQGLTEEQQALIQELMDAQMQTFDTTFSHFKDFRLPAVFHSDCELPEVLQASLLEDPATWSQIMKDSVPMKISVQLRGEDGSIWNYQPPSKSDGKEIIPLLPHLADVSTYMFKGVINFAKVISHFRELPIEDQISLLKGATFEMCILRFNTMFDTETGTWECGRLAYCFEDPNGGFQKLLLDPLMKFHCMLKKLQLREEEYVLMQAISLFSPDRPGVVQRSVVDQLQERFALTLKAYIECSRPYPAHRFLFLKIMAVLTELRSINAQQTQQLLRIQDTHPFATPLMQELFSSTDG

SMILES	Potency [1]	Potency [2]	Potency [3]	Potency [4]	Potency [5]	Potency [6]	Potency [7]	Potency [8]	Potency [9]	Potency [10]	Potency [11]	Potency [12]	Potency [13]	max response [14]	max response [15]	activity change % (negative = inhibition) [16]	Potency [17]	Potency [18]	Potency [19]	max response [20]
COc1cc(-c2ccc(N=C=O)c(OC)c2)ccc1N=C=O	> 92 µM (inactive)	> 92 µM (inactive)	> 92 µM (inactive)	> 92 µM (inactive)	inactive	inactive	inactive	inactive	inactive	inactive	inactive	inactive	inactive	-13.8%	-6.94% (inactive)	-7.61% (inactive)	inactive	inactive	inactive	–
CC(C)S	> 92 µM (inactive)	> 92 µM (inactive)	> 92 µM (inactive)	> 92 µM (inactive)	inactive	inactive	inactive	inactive	inactive	inactive	inactive	inactive	inactive	0.793%	1.63% (inactive)	11.8% (inactive)	inactive	inactive	inactive	-6.45% (inactive)
Brc1ccc(-c2ccccc2)cc1	> 92 µM (inactive)	> 92 µM (inactive)	> 92 µM (inactive)	> 92 µM (inactive)	inactive	inactive	inactive	inactive	inactive	inactive	inactive	inactive	inactive	–	–	–	–	–	inactive	1.6% (inactive)
Nc1cc([N+](=O)[O-])ccc1O	> 92 µM (inactive)	> 92 µM (inactive)	> 92 µM (inactive)	> 92 µM (inactive)	inactive	inactive	inactive	inactive	inactive	inactive	inactive	inactive	inactive	-1.99% and 10.2%	2.5% (inactive) and -26.6% (inactive)	11.2% (inactive) and 4.34% (inactive)	inactive	29.8 µM (active)	inactive	5.65% (inactive) and 2.03% (inactive)
Brc1cc(Oc2cc(Br)c(Br)c(Br)c2Br)c(Br)c(Br)c1Br	–	> 92 µM (inactive)	> 92 µM (inactive)	> 92 µM (inactive)	–	inactive	inactive	inactive	inactive	inactive	inactive	inactive	inactive	11.5% and 5.63%	8.94% (inactive) and -3.66% (inactive)	1.8% (inactive) and 9.48% (inactive)	inactive	inactive	inactive	2.26% (inactive) and 7.81% (inactive)
CCCCC(CC)COCCCN (stereo not given)	> 92 µM (inactive)	> 92 µM (inactive)	> 92 µM (inactive)	> 92 µM (inactive)	inactive	inactive	inactive	inactive	inactive	inactive	inactive	inactive	inactive	3.99%	10.8% (inactive)	3.53% (inactive)	inactive	–	inactive	1.77% (inactive)
Oc1cc(Cl)cc(Cl)c1Cl	–	–	> 92 µM (inactive)	–	–	inactive	inactive	inactive	inactive	inactive	inactive	–	inactive	–	–	–	inactive	–	inactive	0.309% (inactive)
CC(C)COC(=O)COc1cc(Cl)c(Cl)cc1Cl	> 92 µM (inactive)	> 92 µM (inactive)	> 92 µM (inactive)	> 92 µM (inactive)	inactive	inactive	inactive	inactive	inactive	inactive	inactive	inactive	inactive	-2.2%	8.47% (inactive)	14.2% (inactive)	–	–	inactive	-2.47% (inactive)
